Records with an inconclusive call do not appear. Activity calls are given as the source filed them. Unless noted, calls follow the shape of the dose curve; as a rule, active = well fitted curve in the direction sought with a large enough effect; inconclusive = small, poorly fitted or top-dose-only effect, or another doubt; inactive = no such curve, though single readings can be large; an effect the other way counts as inactive or inconclusive.
What was measured:
[1] = qHTS assay for small molecule disruptors of the mitochondrial membrane potential - 1 hr assay (AID 651754; calls by dose curve; also: % is scaled to controls: 0 for no effect and ±100 for the full control effect; nearly all actives have a fitted effect of over 35% in size)
In short: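 Read-out: dye fluorescence at 490 nm ex/535 nm em (monomers) and 540 nm ex/590 nm em (aggregates) in HepG2 cells. Compound exposure 1 hr at 37C, followed by 30 min dye loading.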

[2] = qHTS assay for small molecule disruptors of the mitochondrial membrane potential - 5 hr assay (AID 651755; calls by dose curve; also: % is scaled to controls: 0 for no effect and ±100 for the full control effect; nearly all actives have a fitted effect of over 40% in size)
In short: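 Read-out: ratiometric Mito-MPS fluorescence, green monomer (ex 490/em 535) vs red mitochondrial aggregate (ex 540/em 590). HepG2 cells treated 5 hr at 37C before 30 min dye loading.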

[3] = molecular target: Tumor necrosis factor (Homo sapiens) (UniProt P01375); assay: qHTS assay to identify small molecules that stimulate Tumor Necrosis Factor-alpha (TNF-alpha) secretion (AID 651757; active = well fitted curve in the direction sought with a large enough effect in the signal ratio; the % refers to the signal ratio; also: 0% is about no effect)
In short: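 THP-1 cells, 3000/well; compound 17 hrs, 37 C; add cryptate/XL665 anti-TNF-alpha antibody pair; 3 hr RT; TR-FRET (HTRF) read of secreted TNF-alpha. Quantitative HTS format.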

[4] = qHTS assay for environmental chemicals that activate the Aryl hydrocarbon Receptor (AhR) signaling pathway (AID 651777); conditions: 1A2-DRE human hepatoma cells, luciferase, 24 h; activation: stronger effect = higher value; also: % of control where 0% means no effect; nearly all actives have a fitted effect of over 15% in size
In short: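 Stable CYP1A2 promoter/DRE-luciferase human hepatoma line treated 24 hr; One-Glo luminescence, 30 min RT.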

[5] = molecular target: Peroxisome proliferator-activated receptor alpha (Homo sapiens) (UniProt Q07869); assay: qHTS assay for small molecule agonists of the peroxisome proliferator-activated receptor alpha (PPARalpha) signaling pathway (AID 651778); conditions: PathHunter PPARalpha complementation, chemiluminescence, 6 h; stronger effect = higher value; also: % of control where 0% means no effect
In short: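 Enzyme-fragment complementation assay in which ligand-bound PPARalpha translocates and forms an active enzyme that generates chemiluminescence. Cells were plated overnight, exposed to compound for 6 hr at 37 C, and then given detection reagent for 60 min at room temperature.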

[6] = qHTS assay for small molecule agonists of the antioxidant response element (ARE) signaling pathway measured by Nrf2-dependant transcriptional activity (AID 720636; active = well fitted curve in the direction sought with a large enough effect in the repeat runs; an effect the other way counts as inactive or inconclusive;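 also: HepG2 cells with an ARE-driven luciferase reporter; % of control where 0% means no effect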)
In short: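 Reporter gene assay, HepG2 ARE-luc: 16 hr compound, 37 C, 5% CO2; read-out luciferase luminescence.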

[7] = qHTS assay for small molecule antagonists of the retinoid-related orphan receptor gamma (ROR-gamma) signaling pathway - cell viability counter screen (AID 720652; active = well fitted curve in the direction sought with a large enough effect in the repeat runs; an effect the other way counts as inactive or inconclusive;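 also: CHO reporter cells with doxycycline-induced ROR-gamma expression; series mostly up to about 92 µM; compound exposure lasted 16 hr before ATP read; % is scaled to controls: 0 for no effect and ±100 for the full control effect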)
In short: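 CHO RORE-LUC/TET-ROR line, 1,000 cells/well, 37 C 5% CO2 5 hr; cpd or DMSO + doxycycline induction, 16 hr. CellTiter-Glo, 30 min RT, luminescence = ATP content.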

[8] = qHTS assay for small molecule agonists of the antioxidant response element (ARE) signaling pathway measured by Nrf2-dependant transcriptional activity - cell viability counter screen (AID 720653; active = well fitted curve in the direction sought with a large enough effect in the repeat runs; an effect the other way counts as inactive or inconclusive; also: % is scaled to controls: 0 for no effect and ±100 for the full control effect); conditions: ARE-bla HepG2 viability, CellTiter-Glo ATP luminescence, 16 h; stronger effect = lower value
In short: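 ARE-bla HepG2 cells treated with compounds for 16 h at 37C; this counter screen measures viability as intracellular ATP by CellTiter-Glo luminescence after 30 min at room temperature.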

[9] = qHTS assay for cell viability of HEK293 cells (AID 743288); conditions: ATP luminescence (CellTiter-Glo), 18 h, stronger effect = lower value; also: % is scaled to controls: 0 for no effect and ±100 for the full control effect; nearly all actives have a fitted effect of over 50% in size
In short: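 Readout is luciferase-coupled ATP content (CellTiter-Glo luminescence, 30 min room temperature) as a measure of metabolically competent cells. Parental HEK293 cells were plated 5 h or more before compound addition, then treated 18 h at 37 C.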

[10] = qHTS assay for cell viability of the p53RE-bla HCT-116 cell line (AID 743292); also: % is scaled to controls: 0 for no effect and ±100 for the full control effect; nearly all actives have a fitted effect of over 55% in size
In short: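 Readout: CellTiter-Glo luminescence after 30 min RT. Treatment: compounds in DMSO, 16 h, 37 C. Cells: CellSensor p53RE-bla HCT-116, 4,000/well, preincubated 5 h.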

[11] = molecular target: Nuclear receptor subfamily 1 group I member 2 (Rattus norvegicus) (UniProt Q9R1A7); assay: qHTS assay for small molecule activators of the rat pregnane X receptor (rPXR) signaling pathway (AID 651751; call rule not given here; also: 0% is about no effect); conditions: rPXR reporter cells, luciferase (One-Glo), 24 h
[12] = qHTS assay for small molecule activators of the human pregnane X receptor (PXR) signaling pathway (AID 720659; call rule not given here; also: 0% is about no effect)
[13] = molecular target: Nuclear receptor ROR-gamma (Homo sapiens) (UniProt P51449); assay: qHTS assay for small molecule antagonists of the retinoid-related orphan receptor gamma (ROR-gamma) signaling pathway (AID 651802);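 also: CHO cells with doxycycline-induced ROR-gamma expression; luciferase reporter luminescence driven by ROR response element; series mostly up to about 92 µM; % is scaled to controls: 0 for no effect and ±100 for the full control effect; nearly all actives have a fitted effect of over 60% in size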
In short: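 Luciferase read-out: ONE-Glo luminescence after 30 min at room temperature, following 16hr doxycycline induction at 37C, 5% CO2 of CHO cells with TET-inducible ROR and RORE-LUC reporter; decreased luminescence = reduced reporter activity.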

[14] = qHTS assay to identify small molecules that stimulate interleukin-8 (IL-8) secretion (AID 651758; active = well fitted activation curve with a large enough effect in the signal ratio; the % refers to the signal ratio; also: 0% is about no effect)
In short: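 Compounds are added to THP-1 cells (2000 per well) and left 16 hrs at 37 C. A labeled anti-IL-8 antibody pair is then added, and IL-8 secretion is measured by time-resolved FRET after 1-3 hrs at room temperature.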

Sequence of Peroxisome proliferator-activated receptor alpha (Homo sapiens) (Q07869 whole entry, looked up, the tested form may be a part): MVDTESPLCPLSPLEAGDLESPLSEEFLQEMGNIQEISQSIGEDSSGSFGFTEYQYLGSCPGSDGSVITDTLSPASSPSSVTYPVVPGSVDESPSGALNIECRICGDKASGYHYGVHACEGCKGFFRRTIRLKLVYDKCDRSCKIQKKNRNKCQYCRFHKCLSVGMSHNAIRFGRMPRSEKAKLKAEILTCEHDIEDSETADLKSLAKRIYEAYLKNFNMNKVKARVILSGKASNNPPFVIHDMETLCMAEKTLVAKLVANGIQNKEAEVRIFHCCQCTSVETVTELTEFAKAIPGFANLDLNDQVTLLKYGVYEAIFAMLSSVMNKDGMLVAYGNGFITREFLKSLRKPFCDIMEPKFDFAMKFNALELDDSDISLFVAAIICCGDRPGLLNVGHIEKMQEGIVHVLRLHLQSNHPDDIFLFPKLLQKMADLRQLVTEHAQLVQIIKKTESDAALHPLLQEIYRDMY
Sequence of Nuclear receptor subfamily 1 group I member 2 (Rattus norvegicus) (Q9R1A7 whole entry, looked up): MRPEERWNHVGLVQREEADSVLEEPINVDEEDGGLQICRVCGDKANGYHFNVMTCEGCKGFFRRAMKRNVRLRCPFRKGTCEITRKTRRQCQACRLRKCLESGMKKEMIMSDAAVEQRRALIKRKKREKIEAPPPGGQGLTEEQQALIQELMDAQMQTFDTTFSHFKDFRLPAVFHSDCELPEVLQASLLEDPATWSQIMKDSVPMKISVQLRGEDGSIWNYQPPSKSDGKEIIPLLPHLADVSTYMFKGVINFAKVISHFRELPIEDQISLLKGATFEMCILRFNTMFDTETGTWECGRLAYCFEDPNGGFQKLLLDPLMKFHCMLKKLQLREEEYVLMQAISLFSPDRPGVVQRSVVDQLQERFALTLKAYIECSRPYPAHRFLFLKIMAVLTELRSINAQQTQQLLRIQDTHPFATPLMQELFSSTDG
Sequence of Tumor necrosis factor (Homo sapiens) (P01375 whole entry, looked up): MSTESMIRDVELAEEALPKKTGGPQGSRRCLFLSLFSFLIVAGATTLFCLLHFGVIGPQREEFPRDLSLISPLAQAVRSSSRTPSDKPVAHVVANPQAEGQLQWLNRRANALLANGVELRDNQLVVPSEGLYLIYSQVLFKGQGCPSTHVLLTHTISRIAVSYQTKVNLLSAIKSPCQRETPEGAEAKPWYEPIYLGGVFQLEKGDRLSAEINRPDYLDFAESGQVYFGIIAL
Sequence of Nuclear receptor ROR-gamma (Homo sapiens) (P51449 whole entry, looked up): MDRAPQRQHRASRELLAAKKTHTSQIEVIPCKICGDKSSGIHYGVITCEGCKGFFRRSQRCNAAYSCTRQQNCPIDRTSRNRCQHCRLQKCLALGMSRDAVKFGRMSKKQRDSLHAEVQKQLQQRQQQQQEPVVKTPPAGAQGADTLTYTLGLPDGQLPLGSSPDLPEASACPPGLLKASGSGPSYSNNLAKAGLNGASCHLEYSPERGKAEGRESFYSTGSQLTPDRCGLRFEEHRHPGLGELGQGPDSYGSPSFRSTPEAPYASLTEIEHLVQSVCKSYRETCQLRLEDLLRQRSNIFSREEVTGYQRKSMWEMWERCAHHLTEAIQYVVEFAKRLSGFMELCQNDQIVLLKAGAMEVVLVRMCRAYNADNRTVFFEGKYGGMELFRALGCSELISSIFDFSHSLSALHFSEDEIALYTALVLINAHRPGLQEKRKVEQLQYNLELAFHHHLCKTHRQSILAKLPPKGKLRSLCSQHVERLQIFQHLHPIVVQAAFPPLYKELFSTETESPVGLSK

CNC(=O)N(c1ccccc1)c1ccccc1
inactive: Potency [1] | Potency [2] | Potency [3] | activation [4] -0.495% | max response [5] -2.12% | outcome [6] | Potency [7] | max response [8] -11.7% | max response [9] 1.15% | Potency [10] | max response [11] 1.74% | outcome [12]

O=Cc1cccc(Br)c1
inactive: Potency [1] | Potency [2] | Potency [3] | activation [4] 0.191% | max response [5] -2.07% | Potency [13] | outcome [6] | max response [8] 0.536% | max response [9] 1.54% | Potency [10] | max response [11] 5.18% | outcome [12]

CC(C)CCOC(=O)/C=C/c1ccccc1
inactive: Potency [1] | Potency [2] | Potency [3] | activation [4] 0.411% | max response [5] 0.372% | Potency [13] | outcome [6] | max response [8] 5.13% | max response [9] -10.1% | Potency [10] | max response [11] 0.15% | outcome [12]

O=C(O)c1cccc(Cl)c1Cl
inactive: Potency [1] | Potency [2] | Potency [3] | activation [4] -1.06% | max response [5] -2.92% | Potency [13] | outcome [6] | max response [8] 3.31% | max response [9] 6.72% | Potency [10] | max response [11] -3.88% | outcome [12]

CC(C)(C)OC=O
inactive: Potency [1] | Potency [3] | Potency [14] | activation [4] -1.07% | max response [5] -0.442% | Potency [13] | outcome [6] | Potency [7] | max response [8] 9.86% | max response [9] 5.3% | Potency [10] | max response [11] 3.48% | outcome [12]

C[C@@H]1O[C@@H](O[C@@H]2[C@@H](O)[C@H](OCCc3ccc(O)c(O)c3)O[C@H](CO[C@@H]3O[C@H](CO)[C@@H](O)[C@H](O)[C@H]3O)[C@H]2OC(=O)/C=C/c2ccc(O)c(O)c2)[C@H](O)[C@H](O)[C@H]1O
inactive: Potency [1] | Potency [2] | max response [5] 0.275% | Potency [13] | outcome [6] | max response [8] -6.98% | max response [9] -6.2% | Potency [10] | max response [11] 1.79% | outcome [12]

Cc1cc(C2(c3cc(C)c(O)cc3C)OS(=O)(=O)c3ccccc32)c(C)cc1O
inactive: Potency [1] | Potency [2] | activation [4] 0.42% | Potency [13] | outcome [6] | Potency [7] | max response [8] -15.6% | max response [9] -2.41% | Potency [10] | max response [11] -3.33%

O=C1OC(=O)c2cc([N+](=O)[O-])ccc21
inactive: Potency [1] | Potency [2] | Potency [14] | activation [4] -0.234% | max response [5] -4.48% | Potency [13] | outcome [6] | Potency [7] | max response [8] -1.02% | max response [9] -5.72% | Potency [10] | max response [11] -0.914% | outcome [12]

CC(C)N(C)C
inactive: Potency [1] | Potency [3] | Potency [14] | activation [4] -0.41% | max response [5] -5.48% | Potency [13] | outcome [6] | Potency [7] | max response [8] 2.26% | max response [9] 6.47% | Potency [10] | max response [11] -2.95% | outcome [12]

CCNc1cc(O)ccc1C
inactive: Potency [1] | Potency [2] | activation [4] 6.45% | max response [5] -6.44% | Potency [13] | outcome [6] | Potency [7] | max response [8] 9.97% | max response [9] 2.21% | Potency [10] | max response [11] -2.12%

N#Cc1ccccc1
inactive: Potency [1] | Potency [2] | Potency [3] | max response [5] -0.81% | Potency [13] | outcome [6] | max response [8] 0.163% | max response [9] 7.56% | Potency [10] | max response [11] -4.02% | outcome [12]

C/C=C(/C)C#N
inactive: Potency [1] | Potency [2] | Potency [3] | activation [4] 1.73% | Potency [13] | outcome [6] | max response [8] -5.17% | max response [9] 0.0053% | Potency [10] | max response [11] 8.65% | outcome [12]

COc1cccc(N)c1
inactive: Potency [1] | Potency [2] | Potency [3] | max response [5] -3.67% | Potency [13] | outcome [6] | Potency [7] | max response [8] 10.6% | max response [9] -0.119% | Potency [10] | max response [11] 12.1% | outcome [12]

CC(=O)CCc1ccccc1
inactive: Potency [1] | Potency [2] | Potency [3] | max response [5] 0.48% | Potency [13] | outcome [6] | Potency [7] | max response [8] 0.255% | max response [9] 0.331% | Potency [10] | max response [11] 3.15% | outcome [12]

CN(C)CCCCl
inactive: Potency [1] | Potency [2] | Potency [3] | max response [5] -1.33% | Potency [13] | outcome [6] | Potency [7] | max response [8] 19.9% | max response [9] 7.77% | Potency [10] | max response [11] 3.08% | outcome [12]

Clc1ccccn1
inactive: Potency [1] | Potency [2] | Potency [3] | Potency [13] | outcome [6] | max response [8] -1.74% | max response [9] -2.77% | Potency [10] | max response [11] -2.56% | outcome [12]

CNC(=O)c1ccccc1
inactive: Potency [1] | Potency [2] | Potency [3] | activation [4] -0.192% | Potency [13] | outcome [6] | Potency [7] | max response [8] -3.92% | max response [9] 8.06% | Potency [10] | max response [11] -4.07% | outcome [12]
